Measured values: PubChem BioAssay (NCI)
The panel holds about 83,000 compounds, 20% with a hit somewhere; the sample as a whole holds those more often.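 A percent growth of 40 corresponds to 60% growth inhibition; 0 means no net growth; -100 means all cells died. Active threshold: below 10.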 A number with no mark means an inactive call. Activity calls are given as the source filed them.

Experiments:
Assay in all cases: NCI-60 one-dose screen, 48 h (100 = growth as untreated, 0 = no growth, -100 = all killed)
Conditions in all cases: 10 µM unless noted
[1] = test system: BT-549 breast
[2] = test system: MDA-MB-435 melanoma
[3] = test system: SW-620 colon
[4] = test system: MCF7 breast
[5] = test system: HCT-116 colon
[6] = test system: HCC-2998 colon
[7] = test system: KM12 colon

| Compound | growth [1] | growth [2] | growth [3] | growth [4] | growth [5] | growth [6] | growth [7] |
| --- | --- | --- | --- | --- | --- | --- | --- |
| Cc1cc(CC(=O)O)n(C)c1C(=O)c1ccc(Cl)cc1 | 101% | 106% | 103% | 120% | 102% | 108% | 105% |
| CCN1C(=O)c2ccc3c4c(ccc(c24)C1=O)C(=O)N(CCCNCc1ccccc1OC)C3=O | -75.9% (active) | -80.3% (active) | -57.4% (active) | -25.5% (active) | -79% (active) | -82.6% (active) | -35.1% (active) |
| CC[N+](CC)(CCOCCOCC[N+](CC)(CC)Cc1ccc([N+](=O)[O-])cc1)Cc1ccc([N+](=O)[O-])cc1 | 107% | 104% | 101% | 104% | 97.8% | 98.1% | 101% |
| COc1ncc(-c2ccc3nccc(C#CCN4CCN(S(C)(=O)=O)CC4)c3c2)cc1NS(=O)(=O)c1ccc(F)cc1F | -17.6% (active) | -23% (active) | 0.433% (active) | 6.88% (active) | -10.4% (active) | -37% (active) | -57.2% (active) |
| OC(c1cc(C(F)(F)F)nc2c(C(F)(F)F)cccc12)C1CCCCN1 (stereo not given) | 67.6% | 61.5% | 72.9% | 21.8% | 44.7% | 20.1% | 32.7% |
| CCOC(=O)C1=NN(c2ccc(Cl)cc2)C2C3N(c4ccc(Cl)cc4)N=C(C(=O)OCC)N3c3ccccc3N12 (stereo not given) | 123% | 100% | 110% | 85.7% | 87.9% | 97.5% | 103% |
| CCCCC(C#N)C(N)=O (stereo not given) | 114% | 114% | 111% | 97.7% | 98.4% | 104% | 119% |
| O=C(Cc1ccccn1)C(F)(F)C(F)(F)C(F)(F)F | 127% | 113% | 109% | 97.3% | 104% | 100% | 135% |
| c1ccc(-n2nnnc2-c2cccc3ccccc23)cc1 | 29.5% | -10.5% (active) | 20.8% | 19.8% | 14.9% | 23.5% | 31.3% |
| CC(=O)c1cc(C(=O)c2ccc3c(c2)Sc2ccccc2N3)c2c(C)cc(C)cn12 | 28.5% | -22.1% (active) | 20.8% | 15.1% | 3.76% (active) | 18% | 11.1% |
| COc1cc(C2CC(=O)Nc3c2cc(Br)c2ccccc32)cc(Br)c1OC (stereo not given) | 60.7% | -29.6% (active) | 17.6% | 17.3% | -5.31% (active) | 90.9% | 6.63% (active) |
| O=[N+]([O-])c1ccc(N/N=C\c2ccccc2[N+](=O)[O-])nc1 | 101% | 107% | 107% | 88.8% | 102% | 107% | 104% |
| O=C(O)c1ccc(NC(=O)c2cccc(Nc3ccnc(C(F)(F)F)c3)c2)cc1 | 95.8% | 106% | 103% | 96.8% | 95% | 104% | 107% |
| Cc1ccccc1-c1cc(Cc2ccccc2O)c(=O)[nH]n1 | 112% | 109% | 116% | 103% | 93.5% | 124% | 98.1% |
| Cc1cc(NC(=O)Nc2cc(Cl)ccc2C)no1 | 147% | 110% | 110% | 84.4% | 104% | 99.3% | 107% |
| O=C1C(Cl)=C(N=Nc2c(Cl)c(O)c3ccccc3c2O)C(=O)c2ccccc21 | 62% | -31.7% (active) | 90% | 62.6% | 70.4% | 74.4% | 86.4% |
| Cc1cc(NCCCNc2ccnc3cc(Cl)ccc23)nc(N2CCN(C)CC2)n1 | 95.6% | 46% | 37.3% | 33.1% | 18.5% | 48.9% | 52.6% |
| Cc1cc(C(C)(C)c2cc(C)c(O)c(CN(C)C)c2)cc(CN(C)C)c1O | 84.5% | 78.1% | 92.7% | 96.4% | 55.1% | 82.1% | 101% |

| Compound | growth [1] | growth [2] | growth [3] | growth [4] | growth [5] | growth [6] | growth [7] |
| --- | --- | --- | --- | --- | --- | --- | --- |
| COc1ccc2nc3cc(Cl)ccc3c(Nc3cc(C(C)C)c(O)cc3C)c2c1 | 57% | 30.8% | 21.8% | 15.5% | 1.48% (active) | 37.5% | 8.35% (active) |
| CN1COc2ccc3ccccc3c2C1 | 98.1% | 106% | 99.7% | 91.8% | 93.1% | 93% | 105% |
| O=[N+]([O-])c1ccc2c(c1)S(=O)c1cc([N+](=O)[O-])ccc1N2 | 102% | 106% | 95.8% | 99.2% | 94% | 104% | 102% |
| COc1ccc(C2CC(c3ccc(OC)c(OC)c3)=NN2C(=O)c2cc(OC)c(OC)c(OC)c2)cc1 (stereo not given) | 27.6% | -26.6% (active) | 20.9% | 27.6% | 20.6% | 61.1% | 16.2% |
| Cc1ccc(C=C2C(Cl)=C(Cl)C(Cl)=C2Cl)cc1 | -31.3% (active) | -61.9% (active) | -77.9% (active) | -23.8% (active) | -100% (active) | -94.8% (active) | -79.6% (active) |
| CO[C@H]1/C=C/O[C@@]2(C)Oc3c(C)c(O)c4c(O)c(c(/C=N/N5CCN(C)CC5)c(O)c4c3C2=O)NC(=O)/C(C)=C\C=C\C(C)[C@H](O)[C@@H](C)[C@@H](O)[C@@H](C)[C@@H](OC(C)=O)[C@@H]1C (stereo not given in full) | 99.2% | 103% | 107% | 98.7% | 101% | 99.5% | 100% |
| CCOc1nc(-c2ccccc2)cc2c(O)c(-c3nnco3)[nH]c(=O)c12 | 41.6% | 63.8% | 32.2% | 23.3% | 39.7% | 61.5% | 48.9% |
| COc1ccc(C(=O)/C=C/c2c(Cl)nc3c(c(C)nn3-c3ccccc3)c2-c2ccc(Br)cc2)cc1 | 97.5% | 107% | 110% | 96.7% | 102% | 114% | 109% |
| NNC(=O)NO | 99% | 108% | 103% | 94% | 101% | 99.9% | 98.2% |
| CC(c1ccccn1)C(C)(O)C(C)c1ccccn1 (stereo not given) | 108% | 104% | 112% | 103% | 108% | 104% | 105% |
| CC(c1cc(Cl)ccc1O)c1cc(Cl)ccc1O | 44.7% | -2.51% (active) | 30.6% | 20.1% | 15.2% | 63% | 31.8% |
| Cc1cc(=O)n2n1-c1ccc(Cl)cc1NC(=O)C2 | 104% | 88.2% | 109% | 94.1% | 107% | 110% | 114% |
| Oc1ccccc1/C=N\Nc1ccccc1 | 65.1% | 28.6% | 34.5% | 61.1% | 68.6% | 79.6% | 19.8% |
| O=[N+]([O-])c1ccc(Oc2cccc(C(F)(F)F)c2)c([N+](=O)[O-])c1 | 3.1% (active) | -16.6% (active) | 13.5% | 112% | 3.46% (active) | 92.5% | 86.2% |
| C/C(=C\CCc1ccsc1)CC/C=C(\C)CCCN1CCC(CO)CC1 | 36.2% | 13% | -29.8% (active) | 16% | -2.6% (active) | -14.9% (active) | 5.04% (active) |
| Nc1ncc(-c2cnn(C3CCNCC3)c2)cc1-c1nc2cc(Cl)ccc2o1 | 61.3% | -100% (active) | -100% (active) | -93.3% (active) | -100% (active) | -100% (active) | -100% (active) |
| CC(NC(=O)C(C)Oc1ccc(Cl)cc1Cl)C(=O)O (stereo not given) | 108% | 104% | 105% | 99.1% | 89.6% | 94.4% | 109% |
